Source: PubChem BioAssay (NCATS)
Records with an inconclusive call do not appear. Values without a mark were called inactive. The source made the active and inactive calls. Calls come from the whole dose curve; as a rule, active = well fitted inhibition curve with a large enough effect; inconclusive = small, poorly fitted or top-dose-only effect; inactive = flat fitted curve, though single readings scatter. Positions of bridges follow the written chain, without caps; N, C: chain ends. Non-standard residues stand in square brackets, D forms with d. Residues, ends and D or L forms follow the SMILES beside them. ξ: configuration not given here. *: point of attachment. Octanoyl(6-Me) = CCC(C)CCCCC(=O)*; ξThr(3R) = C[C@@H](O)C(N)C(=O)O; dDab = NCC[C@@H](N)C(=O)O; Dab = NCC[C@H](N)C(=O)O

The molecules below were run on Zika virus NS2B-NS3 protease (assay: Primary screen GU AMC qHTS for Zika virus inhibitors (AID 1347154; note: nearly all actives have a fitted effect of over 70% in size;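 for activity change, negative = inhibition: 0% = no-inhibitor control and -100% = no-enzyme control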)). Settings: Zika NS2B-NS3 unlinked protease, AMC fluorogenic substrate; series mostly up to 54.1 µM; activity change, negative = inhibition: at the top concentration.
Summary of the method: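 Unlinked Zika NS2B hydrophilic domain/NS3 protease domain noncovalent complex (25 nM final) in 10 mM Tris-HCl pH 8.0, 0.01% Tween 20, with AMC peptide substrate. Fluorescence (ex 340, em 450 nm) change over 15 min, room temperature; percent inhibition fitted to 4-parameter Hill equation.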
Potency is the fitted concentration of half-maximal effect.

SMILES	activity change, negative = inhibition	Potency
COc1cc2c(cc1O)CCC1C2CC[C@@]2(C)C1CC[C@@H]2O (stereo partly drawn)	4.85%	–
CC(O)(C#Cc1ccc2c(c1)N(c1nc(N)ncc1Cl)CC2)c1nccs1 (stereo not drawn)	-2.32%	–
CCOC(=O)[C@@H](N)Cc1ccc(-c2cc(O[C@H](c3ccc(Cl)cc3-n3ccc(C)n3)C(F)(F)F)nc(N)n2)cc1	-15.7%	–
Cc1cc(O)c2c(c1)C(=O)c1cccc(O)c1C2=O	6.61%	–
C[C@@H](Cc1cc2c(c(C(N)=O)c1)N(CCCO)CC2)NCCOc1ccccc1OCC(F)(F)F	-9.48%	–
CCCCCCCN(CC)CCCC(O)c1ccc(NS(C)(=O)=O)cc1 (stereo not drawn)	–	24.1 µM (active)
C[C@H](NC(=O)C(C#N)=Cc1cccc(Br)n1)c1ccccc1	5.08%	–
C#C[C@]1(O)CC[C@@H]2[C@@H]3CCc4cc(O)ccc4[C@H]3CC[C@@]21C	-2.57%	–
C=CC[C@@H]1C=C(C)C[C@H](C)C[C@H](OC)[C@H]2O[C@@](O)(C(=O)C(=O)N3CCCC[C@H]3C(=O)O[C@H](C(C)=C[C@@H]3CC[C@H](O)[C@H](OC)C3)[C@@H](C)[C@@H](O)CC1=O)[C@@H](C)C[C@@H]2OC	29.2%	–
O=C(CCCCCCC(=O)Nc1cccnc1)NO	0.587%	–
Cn1cc(C2=C(c3c4n(c5ccccc35)CCC(CN)C4)C(=O)NC2=O)c2ccccc21 (stereo not drawn)	6.99%	–
COc1ccc([C@@H]2CNC(=O)C2)cc1OC1CCCC1	–	inactive
CC(C)(C)c1nc2c3cc[nH]c(=O)c3c3cc(F)ccc3c2[nH]1	2.74%	–
Cc1cc(C(=O)NOCCO)c(Nc2ccc(I)cc2F)n(C)c1=O	-0.225%	–
COC(=O)[C@H](CCCN=C(N)N)NS(=O)(=O)c1ccc(C)cc1	15.8%	–
C=C(C)[C@@H]1CC[C@]2(C(=O)O)CC[C@]3(C)[C@H](CC[C@@H]4[C@@]5(C)CC[C@H](O)C(C)(C)[C@@H]5CC[C@]43C)[C@@H]12	2.34%	–
CC1(C)CC(O)CC(C)(C)N1[O]	12.8%	–
CC1(C)[C@H](O[C@H]2O[C@H](C(=O)O)[C@@H](O)[C@H](O)[C@H]2O[C@@H]2O[C@H](C(=O)O)[C@@H](O)[C@H](O)[C@H]2O)CC[C@@]2(C)[C@H]1CC[C@]1(C)[C@H]2C(=O)C=C2[C@H]3C[C@@](C)(C(=O)O)CC[C@]3(C)CC[C@]21C	9.9%	–
CC(C)(C)[C@H](NC(=O)c1ccc(N)c(Cl)c1)C(=O)N1CCC[C@@H]1C(=O)N[C@H](C#N)CC(=O)O	6.17% [at 6.83 µM]	–

SMILES	activity change, negative = inhibition	Potency
Cc1ccc(O)c(C(CCN(C(C)C)C(C)C)c2ccccc2)c1 (stereo not drawn)	6.1%	–
O=c1c(O)c(-c2ccc(O)c(O)c2)oc2cc(O)ccc12	–	17.1 µM (active)
Cn1cc(-c2ccc3ncc(Cc4ccc5ncccc5c4)n3n2)cn1	304%	–
Cc1cnc(NC(=O)Nc2cc(Br)c(C)cc2OC[C@@H]2CNCCO2)cn1	11.9%	–
CCCCOc1ccc(C(=O)Nc2ccc(F)cc2F)cc1	-14.5%	–
NC(=O)c1cccc(-c2cccc(OC(=O)NC3CCCCC3)c2)c1	6.33%	–
O=[N+]([O-])c1cn2c(n1)OC[C@@H](OCc1ccc(OC(F)(F)F)cc1)C2	3.73%	–
COc1cc(C(=O)NC2CCN(C)CC2)ccc1Nc1ncc2c(n1)N(C1CCCC1)CCC(=O)N2C(C)C	-0.39%	–
CCC(C)CCCCC(=O)N[C@@H](CCN)C(=O)NC(C(=O)N[C@H](CCN)C(=O)N[C@@H]1CCNC(=O)C([C@@H](C)O)NC(=O)[C@@H](CCN)NC(=O)[C@@H](CCN)NC(=O)[C@@H](CC(C)C)NC(=O)[C@H](Cc2ccccc2)NC(=O)[C@H](CCN)NC1=O)[C@@H](C)O (stereo partly drawn) ({Octanoyl(6-Me)}-[Dab][ξThr(3R)][dDab][dDab][Dab]F[dL][dDab][dDab][ξThr(3R)]; lactam 4-C)	18.6%	–
CC(=O)OCC(=O)[C@@]12N=C(C)O[C@H]1C[C@H]1[C@@H]3CCC4=CC(=O)C=C[C@]4(C)[C@@H]3[C@@H](O)C[C@@]12C	-0.407%	–
Oc1ccc([C@@H]2Oc3ccc(O)cc3[C@@H]3CCC[C@@H]32)cc1	-6.85%	–
O=c1ccn([C@@H]2O[C@H](CO)[C@H](O)[C@@H]2F)c(=O)[nH]1	4.16%	–
CC[C@H]1OC(=O)[C@H](C)[C@@H](O[C@H]2C[C@@](C)(OC)[C@@H](O)[C@H](C)O2)[C@H](C)[C@@H](O[C@@H]2O[C@H](C)C[C@H](N(C)C)[C@@H]2O)[C@](C)(OC)C[C@@H](C)C(=O)[C@H](C)[C@@H](O)[C@]1(C)O	3.75%	–
CCNC(=O)Nc1ccc(-c2nc3c(c(N4CCOC[C@H]4C)n2)CCN(C2COC2)C3)cc1	-1.21%	–
C=C1C(=O)O[C@H]2[C@@H]1CCC(C)=CCC[C@@]1(C)O[C@@H]21	7.99%	–
CCN1CCN(C(=O)N[C@H](C(=O)N[C@@H]2C(=O)N3C(C(=O)O)=C(CSc4nnnn4C)CS[C@@H]23)c2ccc(O)cc2)C(=O)C1=O	13.2% [at 16.4 µM]	–
CCn1c(=O)c2c(nc(C=Cc3ccc(OC)c(OC)c3)n2C)n(CC)c1=O	-2.68%	–
CCOC(=O)N1CCN([N+]([O-])=NOc2ccc([N+](=O)[O-])cc2C#N)CC1	2.48%	–
OC[C@@H](O)[C@@H](O)[C@H](O)[C@@H](O)CO	16.4%	–
